Measurements published in PubChem BioAssay.
The source made the active and inactive calls.

Columns and labels:
[1] = optical density shifts of acrAB sulA E. coli – strain DRC41, OD650, 48 h, E. coli filamentation inducer project, primary screen (AID 1152); conditions: higher = more signal, called active from +8 up or from −8 down;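 further: E. coli MC1000 strain DRC41 lacking acrAB efflux pump and sulA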
[2] = probe aLefty1 binding on compound microarray – biochemical, small-molecule microarray, 635/667 nm fluorescence, primary screen (AID 1153); conditions: higher = more signal;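 further: score merges spot fluorescence with signal-to-noise ratio from the scanned slide images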
[3] = plasmodial surface anion channel blockers, osmotic lysis – cell-based, P. falciparum Indochina, OD700, 1 h, primary screen (AID 1154); conditions: P. falciparum Indochina infected RBC osmotic lysis, higher = more signal, called active from +8 up or from −8 down
[4] = plasmodial surface anion channel blockers, osmotic lysis – cell-based, P. falciparum Indochina, OD700, 2 h, primary screen (AID 1155);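 further: lysis reports solute entry through the parasite surface anion channel PSAC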; conditions: P. falciparum Indochina infected erythrocytes, higher = more signal, called active from +8 up or from −8 down
[5] = changes in parasitized red cell lysis, either direction – P. falciparum Indochina, OD700, 3 h, PSAC antagonist project, primary screen (AID 1156); conditions: P. falciparum-infected erythrocytes, osmotic lysis, higher = more signal, called active from +8 up or from −8 down
[6] = plasmodial surface anion channel blockers, osmotic lysis – cell-based, P. falciparum Indochina, OD700, 18 h, primary screen (AID 1157); conditions: P. falciparum Indochina infected erythrocytes, osmotic lysis OD700, 18 h; higher = more signal, called active from +8 up or from −8 down
[7] = S6 kinase pathway phospho-S6 level changes – cell-based, A549, cytoblot, luminescence, serum-stimulated, primary screen (AID 1158); conditions: 5 h, higher = more signal;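 further: serum-stimulated A549 lung adenocarcinoma cells; signal is phosphorylated S6 detected by cytoblot immunostaining with HRP secondary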
[8] = target: NADPH oxidase 2 (Homo sapiens) (UniProt P04839); assay: compounds shifting NOX2 Amplex Red fluorescence – cell-based, HEK293-NOX2, PMA-stimulated, NOX inhibitor project, primary screen (AID 1159); conditions: 45 min, higher = more signal, called active from +8 up or from −8 down; further: test concentration not given here
[9] = target: NADPH oxidase 4 (Homo sapiens) (UniProt Q9NPH5); assay: compounds shifting NOX4 Amplex Red fluorescence – cell-based, HEK293-NOX4, tetracycline-induced, NOX inhibitor project, primary screen (AID 1160); conditions: HEK293-NOX4, Amplex Red H2O2 fluorescence, 45 min; higher = more signal, called active from +8 up or from −8 down
[10] = target: NADPH oxidase 5 (Homo sapiens) (UniProt Q96PH1); assay: compounds shifting NOX5 Amplex Red fluorescence – cell-based, HEK293-NOX5, NOX inhibitor project, primary screen (AID 1161); conditions: HEK293-NOX5, ionomycin, 45 min, higher = more signal
[11] = compound effects on lung adenocarcinoma cell viability – A549, calcein-AM fluorescence, 48 h, basal, profiling panel (AID 1162); conditions: higher = more signal; further: test concentration not given here
[12] = compound effects on differentiated 3T3-L1 adipocyte viability – cell-based, 3T3-L1 adipocytes, calcein-AM fluorescence, 48 h, basal, profiling panel (AID 1163); conditions: 3T3-L1 adipocytes viability, higher = more signal; further: test concentration not given here
[13] = compound effects on hepatocellular carcinoma cell viability – HepG2, calcein-AM fluorescence, 48 h, basal, profiling panel (AID 1164); conditions: higher = more signal; further: test concentration not given here
[14] = compound effects on multiple myeloma cell viability – MM1S, calcein-AM fluorescence, 48 h, basal, profiling panel (AID 1165); conditions: higher = more signal; further: test concentration not given here
[15] = calcein-AM signal in unstimulated myeloma cells – cell-based, calcein-AM fluorescence, 48 h, PK04 Diversity Set, profiling panel (AID 1166); conditions: RPMI8226 myeloma viability, higher = more signal;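 further: cells grown under basal conditions without added stimulus; test concentration not given here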
[16] = JC-1 mitochondrial signal, unstimulated HepG2 cells – cell-based, JC-1 fluorescence, 24 h, 100 nL compound, profiling panel (AID 1167); conditions: HepG2 mitochondrial potential, higher = more signal; further: test concentration not given here
[17] = JC-1 mitochondrial signal, unstimulated adipocytes – cell-based, JC-1 fluorescence, 3T3-L1 adipocytes, 24 h, 100 nL compound, profiling panel (AID 1168); conditions: JC-1 mitochondrial fluorescence, higher = more signal, called active from +8 up or from −8 down; further: test concentration not given here
[18] = JC-1 mitochondrial signal, unstimulated myeloma cells – cell-based, JC-1 fluorescence, RPMI8226, 24 h, 100 nL compound, profiling panel (AID 1169); conditions: JC-1 mitochondrial potential fluorescence, higher = more signal; further: test concentration not given here
[19] = JC-1 mitochondrial signal, unstimulated MM1S myeloma – cell-based, JC-1 fluorescence, 24 h, 100 nL compound, profiling panel (AID 1170); conditions: MM1S mitochondrial potential, higher = more signal; further: test concentration not given here
[20] = resazurin metabolic signal in A549 cells – cell-based, resazurin fluorescence, 24 h, PK04 Diversity Set, profiling panel (AID 1171); conditions: A549 viability, higher = more signal, called active from +8 up or from −8 down; further: test concentration not given here

Chain of NADPH oxidase 5 (Homo sapiens) (Q96PH1 whole entry, looked up): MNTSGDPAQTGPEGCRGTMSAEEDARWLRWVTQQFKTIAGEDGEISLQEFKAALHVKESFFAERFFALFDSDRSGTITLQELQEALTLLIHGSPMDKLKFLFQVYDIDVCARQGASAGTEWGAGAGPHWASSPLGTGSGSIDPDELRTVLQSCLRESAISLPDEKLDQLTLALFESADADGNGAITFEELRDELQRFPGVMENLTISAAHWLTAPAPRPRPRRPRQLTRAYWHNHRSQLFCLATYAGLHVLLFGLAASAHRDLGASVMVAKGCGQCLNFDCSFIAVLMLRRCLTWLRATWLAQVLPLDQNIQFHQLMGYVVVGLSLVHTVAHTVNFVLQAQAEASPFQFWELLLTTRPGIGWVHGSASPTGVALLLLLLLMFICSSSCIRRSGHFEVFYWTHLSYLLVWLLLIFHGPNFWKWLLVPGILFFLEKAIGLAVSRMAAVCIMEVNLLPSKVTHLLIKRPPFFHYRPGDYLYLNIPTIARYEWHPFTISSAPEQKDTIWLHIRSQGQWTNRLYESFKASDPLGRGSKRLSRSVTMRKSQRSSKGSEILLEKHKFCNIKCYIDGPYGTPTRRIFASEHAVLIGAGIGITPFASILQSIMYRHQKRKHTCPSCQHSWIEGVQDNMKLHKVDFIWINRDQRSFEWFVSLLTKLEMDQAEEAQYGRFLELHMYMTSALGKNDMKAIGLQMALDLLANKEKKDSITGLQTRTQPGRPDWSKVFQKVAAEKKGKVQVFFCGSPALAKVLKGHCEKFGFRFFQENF
Chain of NADPH oxidase 4 (Homo sapiens) (Q9NPH5 whole entry, looked up): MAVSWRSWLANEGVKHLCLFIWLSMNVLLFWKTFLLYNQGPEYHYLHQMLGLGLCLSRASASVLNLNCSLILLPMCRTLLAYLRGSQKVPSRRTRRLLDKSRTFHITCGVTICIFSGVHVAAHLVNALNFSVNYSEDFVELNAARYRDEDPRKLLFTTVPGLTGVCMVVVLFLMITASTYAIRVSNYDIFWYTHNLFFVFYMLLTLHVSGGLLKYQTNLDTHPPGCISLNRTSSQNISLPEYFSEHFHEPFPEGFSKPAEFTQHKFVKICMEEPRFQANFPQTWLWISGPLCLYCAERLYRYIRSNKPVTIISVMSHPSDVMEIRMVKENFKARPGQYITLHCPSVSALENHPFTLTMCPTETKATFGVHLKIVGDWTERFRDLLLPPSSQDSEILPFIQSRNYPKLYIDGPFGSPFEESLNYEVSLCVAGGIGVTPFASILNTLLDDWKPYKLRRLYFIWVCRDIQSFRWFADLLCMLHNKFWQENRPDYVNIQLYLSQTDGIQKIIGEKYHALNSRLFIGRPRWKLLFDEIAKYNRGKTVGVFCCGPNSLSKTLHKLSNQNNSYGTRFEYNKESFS
Chain of NADPH oxidase 2 (Homo sapiens) (P04839 whole entry, looked up): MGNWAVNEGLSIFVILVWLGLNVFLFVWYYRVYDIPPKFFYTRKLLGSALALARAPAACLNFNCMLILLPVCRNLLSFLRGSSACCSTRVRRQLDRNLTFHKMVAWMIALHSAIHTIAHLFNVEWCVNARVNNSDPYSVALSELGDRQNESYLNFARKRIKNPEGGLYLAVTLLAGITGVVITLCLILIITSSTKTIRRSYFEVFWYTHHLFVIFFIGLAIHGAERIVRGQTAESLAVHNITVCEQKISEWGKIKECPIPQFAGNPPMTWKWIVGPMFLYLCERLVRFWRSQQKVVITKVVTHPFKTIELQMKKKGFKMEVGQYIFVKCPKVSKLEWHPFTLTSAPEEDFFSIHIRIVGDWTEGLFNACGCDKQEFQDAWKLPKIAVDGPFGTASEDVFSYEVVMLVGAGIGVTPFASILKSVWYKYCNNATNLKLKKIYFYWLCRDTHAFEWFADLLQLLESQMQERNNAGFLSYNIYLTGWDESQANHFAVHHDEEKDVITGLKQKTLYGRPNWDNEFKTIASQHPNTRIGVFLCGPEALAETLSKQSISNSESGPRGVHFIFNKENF

CCN(CC)c1ccc(N2CC=CC34O[C@@H]5/C=C\CCC(C)OC(=O)C5[C@H]3C(=O)N(CCCCCO)[C@@H]4C2=O)cc1 (stereo not given in full)
z-score [1]: -0.0949 (inactive) | composite z-score [2]: -0.147 | z-score [3]: -0.062 (inactive) | z-score [4]: -0.928 (inactive) | z-score [5]: -0.356 (inactive) | z-score [6]: -0.427 (inactive) | z-score [7]: 0.414 | z-score [8]: -0.0453 (inactive) | z-score [9]: -0.419 (inactive) | z-score [10]: 0.779 | z-score [11]: 0.192 | z-score [12]: -0.743 | z-score [13]: 0.0376 | z-score [14]: 1.56 | z-score [15]: -0.863 | z-score [16]: 0.423 | z-score [17]: 0.158 (inactive) | z-score [18]: -0.0486 | z-score [19]: 1.29 | z-score [20]: 0.697 (inactive)

CCOC(=O)C1=C[C@@H](C(C)C)N(S(=O)(=O)c2ccc(C)cc2)[C@H]1c1ccccc1F
z-score [1]: -1.02 (inactive) | composite z-score [2]: 0.389 | z-score [3]: 0.21 (inactive) | z-score [4]: 0.668 (inactive) | z-score [5]: -0.422 (inactive) | z-score [6]: 0.587 (inactive) | z-score [7]: -0.851 | z-score [8]: 0.173 (inactive) | z-score [9]: -0.957 (inactive) | z-score [10]: 1.06 | z-score [11]: -1.2 | z-score [12]: 0.0139 | z-score [13]: -0.972 | z-score [14]: -0.463 | z-score [15]: -1.08 | z-score [16]: 0.175 | z-score [17]: 0.227 (inactive) | z-score [18]: -0.128 | z-score [19]: -0.581 | z-score [20]: 1.76 (inactive)

COc1ccc([Si](C)(C)[C@H]2[C@H](CCO)O[C@@]3(C(=O)N(Cc4ccccc4)c4ccc(N5CCCCC5=O)cc43)[C@@H]2C)cc1
z-score [1]: 0.663 (inactive) | composite z-score [2]: 0.0844 | z-score [3]: 6.61 (inactive) | z-score [4]: 2.24 (inactive) | z-score [5]: 1.45 (inactive) | z-score [6]: 1.72 (inactive) | z-score [7]: 0.204 | z-score [8]: -1.16 (inactive) | z-score [9]: 0.636 (inactive) | z-score [10]: 1.81 | z-score [11]: -0.0531 | z-score [12]: -0.627 | z-score [13]: -3.62 | z-score [14]: -2.03 | z-score [15]: -4.53 | z-score [16]: 2 | z-score [17]: 0.355 (inactive) | z-score [18]: -0.781 | z-score [19]: 0.363 | z-score [20]: -2.68 (inactive)

Cc1ccc(S[C@]2(C(=O)NCC(C)C)CC(=O)N(Cc3cc(C(F)(F)F)cc(C(F)(F)F)c3)[C@@H]2c2ccc(CO)cc2)cc1
z-score [1]: -0.687 (inactive) | composite z-score [2]: 0.2 | z-score [3]: 1.3 (inactive) | z-score [4]: 0.596 (inactive) | z-score [5]: 0.664 (inactive) | z-score [6]: 0.13 (inactive) | z-score [7]: -0.0958 | z-score [8]: 1.73 (inactive) | z-score [9]: 0.823 (inactive) | z-score [10]: -0.188 | z-score [11]: -0.174 | z-score [12]: 0.518 | z-score [13]: -0.527 | z-score [14]: -0.741 | z-score [15]: -0.744 | z-score [16]: -0.444 | z-score [17]: -0.612 (inactive) | z-score [18]: 0.244 | z-score [19]: -0.133 | z-score [20]: -0.0187 (inactive)

CS(=O)(=O)CCOC(=O)C1=CC(CCCO)=CC(c2ccc(CN3CCCC3)cc2)N(Cc2cccc(OC(F)(F)F)c2)C=C1C(=O)OCCS(C)(=O)=O (stereo not given)
z-score [1]: -0.804 (inactive) | composite z-score [2]: 0.879 | z-score [3]: 1.55 (inactive) | z-score [4]: 0.942 (inactive) | z-score [5]: 0.128 (inactive) | z-score [6]: 0.577 (inactive) | z-score [7]: 0.219 | z-score [8]: -0.302 (inactive) | z-score [9]: -0.764 (inactive) | z-score [10]: -0.504 | z-score [11]: 0.75 | z-score [12]: 0.309 | z-score [13]: 1.81 | z-score [14]: -1.46 | z-score [15]: -0.697 | z-score [16]: 3.78 | z-score [17]: -0.168 (inactive) | z-score [18]: -0.661 | z-score [19]: -0.935 | z-score [20]: 0.516 (inactive)

C[N+](C)(C)CCCC[C@@H]1NC(=O)[C@H]2C[C@@H](C(=O)NCCCCCCNC(=O)CS)[C@@H](c3ccc(O)cc3)N2C1=O
z-score [1]: -0.265 (inactive) | composite z-score [2]: -0.299 | z-score [3]: 1.24 (inactive) | z-score [4]: 0.193 (inactive) | z-score [5]: 1.12 (inactive) | z-score [6]: 0.0061 (inactive) | z-score [7]: -0.409 | z-score [8]: 0.518 (inactive) | z-score [9]: 0.507 (inactive) | z-score [10]: 0.936 | z-score [11]: -0.293 | z-score [12]: -0.267 | z-score [13]: -0.838 | z-score [14]: -0.414 | z-score [15]: 0.498 | z-score [16]: -1.66 | z-score [17]: -0.564 (inactive) | z-score [18]: 0.164 | z-score [19]: -0.0762 | z-score [20]: -0.657 (inactive)

C[C@H]1C2[C@H](Cc3ccccc3)NC(=O)[C@]23C(=O)NCC(=O)N2CCC[C@H]2C(=O)NC/C=C/CCC/C=C/C3[C@@H]2O[C@]12C (stereo not given in full)
z-score [1]: 1.38 (inactive) | composite z-score [2]: -0.103 | z-score [3]: 1.44 (inactive) | z-score [4]: -0.0812 (inactive) | z-score [5]: 0.391 (inactive) | z-score [6]: 0.133 (inactive) | z-score [7]: 0.781 | z-score [8]: 1.61 (inactive) | z-score [9]: -0.66 (inactive) | z-score [10]: 1.88 | z-score [11]: 0.776 | z-score [12]: 1.42 | z-score [13]: -0.39 | z-score [14]: -0.37 | z-score [15]: -0.682 | z-score [16]: 0.624 | z-score [17]: 0.244 (inactive) | z-score [18]: -0.877 | z-score [19]: 1.41 | z-score [20]: -1.46 (inactive)

C=CCC(OC(C)=O)[C@@H]1[C@@H](N(Cc2ccc(-c3cccc(C(F)(F)F)c3)o2)C(=O)c2cccc3ccccc23)c2cc(OCCCO)ccc2N1C(=O)Cc1ccc2ccccc2c1 (stereo not given in full)
z-score [1]: -0.599 (inactive) | composite z-score [2]: -0.147 | z-score [3]: 0.877 (inactive) | z-score [4]: -0.397 (inactive) | z-score [5]: 1.31 (inactive) | z-score [6]: -0.449 (inactive) | z-score [7]: 0.359 | z-score [8]: -2.15 (inactive) | z-score [9]: -0.933 (inactive) | z-score [10]: -1.04 | z-score [11]: -0.285 | z-score [12]: 0.784 | z-score [13]: -0.0575 | z-score [14]: -0.564 | z-score [15]: -2.04 | z-score [16]: 1.1 | z-score [17]: -0.62 (inactive) | z-score [18]: -0.0209 | z-score [19]: -0.0374 | z-score [20]: -0.0845 (inactive)
